The whole screen tested about 220,000 compounds, of which about 8,200 (3.7%) were called active. The sample holds actives, similar compounds and a random draw of the others, so the mix is not that of the screen. Unmarked numbers belong to inactive results.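 The calls were made as follows: active = compounds that reduced the stress-induced luciferase reporter signal by more than about 70% of percent inhibition (limit read from the data); inactive = the rest.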

This assay in a line: inhibitors of CHOP promoter induction, primary screen, cell-based, unfolded protein response, luciferase reporter (AID 2732).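 Also: 0% = tunicamycin plus vehicle and 100% = wells without tunicamycin.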 The conditions noted are these: CHO-K1 CHOP-promoter luciferase, tunicamycin-induced, 15-18 h; at 10 µM; hits give high values. (In general: A reporter such as luciferase makes a cellular process visible.)
In general, inhibition refers to the relative decrease from the control value, in per cent. For the compound `COc1ccc(/C=N/NS(=O)(=O)c2ccc(NC(C)=O)cc2)cc1`, the inhibition was 1.32%. As to `c1ccc(CSc2nnc(-c3ccco3)c(-c3ccco3)n2)cc1`, the inhibition was -37.2%.

On to `CC(c1ccco1)N(C(=O)Nc1ccccc1)C1CCCCC1` (stereo not drawn), for which the inhibition is 36.4%. With `Cn1ccc(NC(=O)Nc2ccc(Cl)cc2)n1` the figure was -23.2%.

Regarding `COc1ccc(CCNC(=O)C(Sc2ccccn2)c2ccccc2)cc1OC` (stereo not drawn), the inhibition was 6.29%. With `O=C(Nc1cccc(S(=O)(=O)NC2=NCCC2)c1)C1CCCCC1` the figure was 3.64%; with `Cc1ccc(N/C(N)=N/c2nc(C(F)(F)F)cc(C(F)(F)F)n2)cc1`, 92.5% (active). For `CSCC[C@H](NC(=O)CCCn1nnc2ccccc2c1=O)C(=O)O`, the inhibition is 4.06%. On to `CCCCc1nc(NCc2ccccc2)c(C#N)c2c1CCCC2`, for which the inhibition was 54.3%.

In the case of `N=C(N)SCc1cccc2ccccc12`, the inhibition is 35.6%. Then `OC(CNCc1ccc2c(c1)OCO2)COc1ccccc1` (stereo not drawn), with -20.3%. For `COC(=O)C1=CN(C)C=C(C(=O)OC)C1c1ccc(Cl)cc1Cl`, the inhibition is 78.2% (active).

Take `O=C(Nc1ccccc1)OCc1cn(-c2ccc(Cl)cc2)nn1`: the inhibition was -8.26%. With `O=C(NNC(=S)NC1CC2CCC1C2)c1ccc(Cl)cc1` (stereo not drawn) the figure was -10.6%.

Turning to `CCC(C)NC(=O)c1c(N)n(/N=C/c2cccs2)c2nc3ccccc3nc12` (stereo not drawn), the inhibition was 67.4%. With `CC1=NNC(=O)C1CC(=O)N/N=C/c1ccncc1` (stereo not drawn) the figure was 9.24%; with `O=C(Nc1ccc(Cl)cc1)OCc1cc(-c2ccccc2)on1`, 89.7% (active). Then `CC1(C)CC(=O)C(N=Nc2c(F)cccc2F)=C(O)C1`, with 7.79%; and `COc1ccc2c(c1)C(C)=CC(C)(C)N2C(=O)Nc1ccccc1`, with 7.45%.

In the case of `Cc1nnc(N/N=C/c2cccs2)[nH]c1=O`, the inhibition was 10.9%.

For the compound `Cn1c2c(c(=O)n(C)c1=O)C(c1cccc(F)c1)C(C#N)=C(N)O2` (stereo not drawn), the inhibition is 6.57%.

As to `CS(=O)(=O)c1ccc2nc(NC(=O)c3ccc(N4CCCC4=O)cc3)sc2c1`, the inhibition was -17%. Then `CCCOc1ccc(Cc2c(Cl)nc(SC)nc2NC)cc1`, with 97.5% (active).

Regarding `CSc1ccc(NC(=O)/C=C/C(=O)O)cc1`, the inhibition is 6.47%. Take `Cc1ccc(S(=O)(=O)NNC(=S)NC(C)(C)C)cc1`: the inhibition was -12.5%.

Consider `CC(=O)c1sc(NC(=O)c2ccc(C)cc2)nc1C`, for which the inhibition was -2.78%. With `O=C(Nc1ccc(Cl)cc1)Nc1ccc(C(=O)N2CCOCC2)cc1` the figure was 33.4%; with `CCOC(=O)C1=NN(c2ccc(Cl)cc2)/C(=C/C2=NCCc3cc(OC)c(OC)cc32)S1`, -5.16%; with `CCCCC(=O)Nc1ccc(C(=O)Nc2cc(C(F)(F)F)ccc2Cl)cc1`, 94.3% (active). Then `COc1ccccc1Oc1ccc(S(=O)(=O)Nc2cccnc2)cc1`, with 44.6%. Then `COc1ccccc1-n1c(-c2cc(-c3ccco3)[nH]n2)n[nH]c1=S`, with -7.77%.

Consider `N#CCCCn1c(O)c(N=NC(=O)C(O)c2ccccc2)c2ccccc21` (stereo not drawn), for which the inhibition is 11.1%. Then `CCS(=O)(=O)c1cc([N+](=O)[O-])c(Sc2ccccc2N)s1`, with -0.04%; and `Nc1ccccc1Sc1cc(Cl)nnc1Cl`, with 20%; and `Nc1nc(SC23CC4CC(CC(C4)C2)C3)ns1`, with 11.6%. With `CCc1c(C)nc(N2CCN(Cc3ccccc3)CC2)[nH]c1=O` the figure was 80% (active); with `O=c1c2ccccc2c(-c2ccccc2)nn1Cc1ccccc1`, 43.8%.

Regarding `CCc1ccc2nc(Nc3ncc(C(C)=O)c(C)n3)nc(C)c2c1`, the inhibition is 1.13%. With `O=C(N/N=C/c1cccc([N+](=O)[O-])c1)c1ccncc1` the figure was 5.76%; with `COC(=O)c1cc(C)sc1NC(=O)CC1Nc2ccccc2NC1=O` (stereo not drawn), 51.1%.

In the case of `Cc1c(C(=O)N/N=C/c2ccccc2)[nH]c2c([N+](=O)[O-])cccc12`, the inhibition is 20%. Then `O=C(CCCl)Nc1ccc(S(=O)(=O)NCc2ccco2)cc1`, with -12.6%; and `CCCOc1ccc(C(=O)NCCc2ccccc2)cc1`, with 21.8%. With `CSCC[C@H](NC(=O)OC(C)(C)C)C(=O)N/N=C/c1cc2ccc(C)cc2nc1Cl` the figure was 73.9% (active); with `Nc1c(C(=O)c2cccs2)sc2nsc(SCCN3CCCCC3)c12`, -55.6%; with `CC(=O)N1CCN(C(=O)Nc2cccc(C(F)(F)F)c2)CC1`, 26.5%. Then `CCc1nc2sc3c(Cl)ncnc3c2c2c1CCCC2`, with -17.1%.

On to `COC(=O)C1=C(C)N(C)C(=S)NC1c1ccccc1` (stereo not drawn), for which the inhibition was -6.17%.

For `CC(=O)OCCOCn1cnn2c(=O)c(Br)c(C)nc12`, the inhibition is 7.79%. Then `CCCC(=O)Nc1ccc(Cl)c(NC(=O)c2ccc(Br)o2)c1`, with 40.2%; and `CCOc1ccc(N=Cc2c(O)n(-c3cccc(C)n3)c(=O)c3ccccc23)cc1`, with -5.5%. With `COC(=O)Cc1ccc(Oc2ncc(C(F)(F)F)cc2Cl)cc1` the figure was 29.9%; with `CCCc1ccc(-c2c(C)sc(NC(=O)c3ccnn3C)c2C#N)cc1`, 76.4% (active). With `Cc1cccc2c1-c1sc(C(=O)NCCCN3CCc4ccccc4C3)cc1CO2` the figure was 35.6%; with `Brc1ccc2ncnc(NCc3cccnc3)c2c1`, 50.9%. In the case of `O=C(CCCN1C(=O)/C(=C\c2ccco2)SC1=S)Nc1cccc2ccccc12`, the inhibition is 73.2% (active). Turning to `CC(C)(C)C1CCC(OC(=O)CCC(=O)Nc2ccccc2)CC1` (stereo not drawn), the inhibition is 71.5% (active). Then `COc1ccc(-n2cnnc2SCC(=O)Nc2cccc([N+](=O)[O-])c2)cc1`, with 5.96%; and `O=C(Nc1ccccc1)Nc1ccc(C(F)(F)F)cn1`, with -1.82%. With `CCOC(=O)c1c(NC(=O)c2ccc(Br)o2)sc2c1CCCC2` the figure was 22.6%; with `O=C(Nc1ccccc1)Nc1nc2ccccc2s1`, -20.1%; with `COc1ccc(CCN2C(=O)CC(N3CCC(C(N)=O)CC3)C2=O)cc1OC` (stereo not drawn), -9.45%. Then `CN(CC(=O)Nc1ccc(S(=O)(=O)N2CCCC2)cc1)Cc1ccc(Cl)c(Cl)c1`, with 25.8%; and `Cc1n[nH]c(=S)n1/N=C/c1ccc(Br)o1`, with 14.2%. Turning to `CC1CCc2sc(C(=O)N/N=C/C3CCCCC3)cc2C1` (stereo not drawn), the inhibition is 71.4% (active).

Turning to `CC1(C)CCSC(/C=C/c2ccccc2)=N1`, the inhibition was -147%.

As for `Cc1noc(C)c1C(=O)OCC(=O)N1CCN(S(=O)(=O)c2ccc3ccccc3c2)CC1`, the inhibition was 4.18%. Then `COc1ccc(CCNCC(O)Cn2ccc3ccccc32)cc1OC` (stereo not drawn), with 7.33%; and `Cc1ccc(-c2cc(C(=O)N/N=C/C=C/c3ccccc3)n[nH]2)o1`, with 13.4%. With `C1=C(CCNc2ncnc3c2cnn3-c2ccccc2)CCCC1` the figure was 88% (active); with `COc1ccc(-c2nc(CS(=O)CC(=O)NCc3ccccn3)c(C)o2)cc1` (stereo not drawn), 7.53%.

On to `CCN(CC)CCNCC(=O)Nc1ccc(Oc2ccccc2)cc1`, for which the inhibition is -16.4%. Then `O=C(Nc1ccc2ccccc2c1)Nc1ccc2snnc2c1`, with 79.2% (active). With `Cn1c(=N)n(CC(O)c2ccccc2)c2ccccc21` (stereo not drawn) the figure was 14.2%. Turning to `Cc1cc(C)n(C(=O)c2ccc(S(=O)(=O)N3CCCC3)cc2)n1`, the inhibition is 13%.

`CN(C)c1ccc(/C=N/N(Cc2ccccc2)c2ccccc2)cc1`: the inhibition was 1.37%. Take `Cc1cc(NC(=O)CSc2nc3c(cc2C#N)CCCCC3)no1`: the inhibition was -14.1%. For `c1ccc2c(NC3C4CC5CC(C4)CC3C5)nc(N3CCOCC3)nc2c1` (stereo not drawn), the inhibition is 83.1% (active). On to `C/C(=N\NC(=S)NC(C)C)c1ccc(C(C)(C)C)cc1`, for which the inhibition was 72.1% (active).

As for `CCOC(=O)c1nnn2c1nc(N1CCN(c3ccccc3)CC1)c1ccccc12`, the inhibition was 4.43%. Then `Cc1ccc(-c2nc3ccccc3[nH]c2=O)cc1`, with -30.2%; and `COc1ccc(NC(=O)CCN2C(=O)/C(=C/c3ccc4c(c3)OCO4)SC2=S)cc1`, with -8.39%.

Turning to `COC(=O)[C@H](Cc1ccccc1)NC(=O)Nc1ccc(OC)cc1`, the inhibition was 4.48%. With `CN(c1ccc2nc3ccccc3c(=O)n2n1)C1CCCCC1` the figure was 84.1% (active); with `COc1ccc(Br)c2c1C(=O)CC2`, 10.2%; with `Cc1ccc(NC(=O)/C(=C/c2ccc([N+](=O)[O-])cc2)NC(=O)c2ccccc2)cc1`, 104% (active). With `Cc1ccc(NC(=S)NC(=O)/C=C/c2ccc(Cl)cc2)cc1` the figure was 17.9%; with `NC(=O)Cc1ccc2c(c1)[nH]c1ccccc12`, -13.9%. Then `Cn1nc(C(C)(C)C)c([N+](=O)[O-])c1C(N)=O`, with 1.68%; and `O=S(=O)(Nc1ccc(OC(F)(F)F)cc1)c1cccc2nonc12`, with -2.82%; and `Cc1ccc(NC(=S)NCc2ccccc2Cl)c(C)c1`, with 21.4%.

Take `COc1cc2c(cc1/C=C1/NC(=O)N(c3ccccc3)C1=O)OCO2`: the inhibition is -2.61%. With `O=C(CCCCCN1C(=O)c2cccc3cccc(c23)C1=O)NCc1ccco1` the figure was 7.37%; with `CCc1ccc(S(=O)(=O)Nc2ccc(C)c(NS(C)(=O)=O)c2)cc1`, 16.4%. Then `COc1ccccc1Cn1c(CO)nc2ccccc21`, with 6.99%; and `COc1ccc(CS(=O)/C(Cl)=C(/Cl)C(=O)Nc2ccc(OC)nc2)cc1` (stereo not drawn), with 107% (active); and `Cc1ccc(NNC(=O)c2c(F)cccc2Cl)cc1Cl`, with 4.19%.

Consider `CSc1nc2sc3c(c2c(=O)[nH]1)CCc1ccccc1-3`, for which the inhibition is 106% (active).

The record behind these values is PubChem BioAssay AID2732 (Emory University Molecular Libraries Screening Center, 2010).
